A selection: hits, their analogues and other compounds. The true share with any hit is near 0.81%.
TRHR enhancer: allosterically enhances the human TRH receptor | P34981 | TRHR cells, fluo-8 calcium fluorescence, EC20 TRH enhancement | enhancement, % at 2 µM | 360,000 compounds, 0.66% hits | AID 493056; in the data active means enhancement above about 30%; further: 0% is about no effect
Target sequence (P34981 whole entry, looked up): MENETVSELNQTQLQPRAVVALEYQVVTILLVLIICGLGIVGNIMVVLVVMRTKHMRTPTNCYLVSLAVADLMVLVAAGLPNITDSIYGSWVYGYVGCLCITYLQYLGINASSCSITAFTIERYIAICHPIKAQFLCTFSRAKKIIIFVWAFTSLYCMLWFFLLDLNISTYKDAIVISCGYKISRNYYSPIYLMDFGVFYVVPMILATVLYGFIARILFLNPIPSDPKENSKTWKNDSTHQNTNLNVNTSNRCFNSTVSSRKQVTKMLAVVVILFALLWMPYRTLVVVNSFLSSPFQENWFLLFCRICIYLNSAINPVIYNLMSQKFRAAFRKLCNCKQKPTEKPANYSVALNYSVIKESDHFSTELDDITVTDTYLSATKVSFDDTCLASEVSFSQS
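Enhancer read-out: after compound pinning and an initial kinetic agonist-mode read, an EC20 of TRH (10 nM final) was injected and fluo-8 calcium signal (Ex 480/Em 530) followed at 1 s/cycle for 100 cycles in TRHR-expressing cells.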
TRPML1 inh: blocks the human TRPML1 channel; AID 624415; activity change, negative = inhibition, % (no concentration beside the values); 390,000 compounds, 0.02% hits; Q9GZU1; TRPML1-inducible cells, Ca2+ dye fluorescence, FDSS; stronger effect = lower value; inhibition of EC80 agonist-evoked calcium signal; in the data active means activity change below about -50%; inconclusive means between about -30% and that limit;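 further: stimulus is agonist 54-4 at its EC80 concentration; on the % scale 0 is the no-effect control and ±100 the full control effect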
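Calcium fluorescence in TRPML1-DL cells induced overnight with Tet: a 110 s read after compound pin addition, then a 110 s antagonist read after challenge with 54-4 at 4 uM final (EC80).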
TRPML1 agonist: human mucolipin-1 channel agonism. Q9GZU1. activation, % (no concentration beside the values). 410,000 compounds, 0.12% hits. TRPML1-expressing cells, Ca2+ dye fluorescence, FDSS; in the data active means activation above about 50%; inconclusive means mostly about 30% to 49%; further: 0% is about no effect
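Tetracycline-induced TRPML1-DL cells are seeded and incubated overnight before loading with a no-wash Ca2+ dye and quencher. Agonist activity is taken from the 110 s fluorescence read following compound pin-transfer on an FDSS, before EC80 54-4 challenge.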
TRHR agonist: TRH receptor (human) agonism; P34981; TRHR cells, calcium flux fluo-8, FDSS agonist mode; activation, % at 2 µM; 360,000 compounds, 0.18% hits; AID 493084; in the data active means activation above about 30%; further: 0% is about no effect
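Agonist-mode FDSS calcium read (Ex 480/Em 530, 1 s cycles) in 1536-well TRHR cells with fluo-8 dye, after 10-cycle baseline and 23 nL compound addition; TRH at EC20 (10 nM final) added afterwards for the enhancer phase.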
The depositor's hits bear a star.

Screening CCN1CCCC1CNC(=O)c1ccc(CS(=O)(=O)c2ccccc2C)o1 (stereo not given) returned TRHR enhancer 30.9*, TRPML1 inh 48.2, TRPML1 agonist -0.3 and TRHR agonist 0.2.
Cc1cnc2ccc(I)cc2c1/C=C/c1ccc(N(C)C)cc1 was read as TRPML1 agonist 3.3.
For CS(=O)(=O)N1CCN=C1SCc1ccccc1 the results were TRHR enhancer 31.5*, TRPML1 inh 33.6, TRPML1 agonist 3.0 and TRHR agonist -0.3.
C/C(=N\NC(=O)c1ccco1)c1ccc(NC(=O)C(F)(F)F)cc1 was read as TRHR enhancer 38.9*, TRPML1 inh -11.5, TRPML1 agonist -0.3 and TRHR agonist -0.1.
Screening Cc1ccc(S(=O)(=O)N2CCc3ccccc3C2CN2C(=O)c3ccccc3C2=O)cc1 (stereo not given) returned TRHR enhancer 13.6, TRPML1 inh -19.1, TRPML1 agonist 87.5* and TRHR agonist 0.1.
For COc1cc(/C=C2\SC(=S)N(NC(=O)c3ccncc3)C2=O)ccc1O the results were TRHR enhancer -1.9 and TRHR agonist 13.1.
For COc1ccc(C2CC(c3ccccc3)=NN2C(=O)CCC(=O)O)cc1 (stereo not given) the results were TRHR enhancer 32.8*, TRPML1 inh 49.5, TRPML1 agonist -0.3 and TRHR agonist 1.2.
For COc1cc(/C=C(\C#N)c2nc3ccccc3o2)ccc1O the results were TRHR enhancer 6.2, TRPML1 inh -2.6, TRPML1 agonist 53.1* and TRHR agonist 77.8*.
Screening N#C/C(=C\c1ccc(-c2ccc(Cl)c(C(=O)O)c2)o1)c1nc2ccccc2[nH]1 returned TRHR enhancer 3.3, TRPML1 inh -20.6, TRPML1 agonist 3.5 and TRHR agonist 26.1.
For CN(C)c1nc(N)nc(CSc2nnnn2-c2ccc(F)cc2)n1 the results were TRHR enhancer 38.0*, TRPML1 inh 4.2, TRPML1 agonist 1.0 and TRHR agonist 0.0.
For COc1cc(CN2CCN(C(=O)c3ccc(-c4ccccc4)cc3)CC2)cc(OC)c1OC the results were TRHR enhancer 33.2*, TRPML1 inh -1.4, TRPML1 agonist -0.3 and TRHR agonist -0.4.
CC1=CC(=O)C(C(C)C)=C/C1=N/OS(=O)(=O)c1ccccc1 was read as TRHR enhancer -10.6, TRPML1 inh -5.4, TRPML1 agonist 50.2* and TRHR agonist 0.9.
For CCSc1nnc(NC(=O)NCC(F)(F)F)s1 the results were TRHR enhancer 33.8*, TRPML1 inh -5.5, TRPML1 agonist 0.3 and TRHR agonist 0.1.
Screening N#Cc1nc(Nc2cccc(-c3ccccc3)c2)nc(NC2CCCC2)n1 returned TRHR enhancer 0.9 and TRHR agonist 1.3.
`Cn1nc(C(C)(C)C)c(NC(=O)c2cccs2)c1C(C)(C)C` gave TRHR enhancer 22.2, TRPML1 inh -17.5, TRPML1 agonist 77.9* and TRHR agonist 0.0.
`O=C(NCc1ccccc1)c1ccc(C(=O)N(C2CCCCC2)C2CCCCC2)cc1` gave TRHR enhancer -10.2, TRPML1 inh inconclusive, TRPML1 agonist 118.6* and TRHR agonist -1.3.
For C=CCOc1ccc(/C=N\NC(N)=S)cc1 the results were TRHR enhancer 33.2*, TRPML1 inh 27.1, TRPML1 agonist 1.1 and TRHR agonist -0.7.
Screening Cc1cc(/C=N/NC(=O)Cn2c3ccccc3c(=O)c3ccccc32)c(C)n1-c1ccc(Cl)cc1 returned TRHR enhancer 4.3, TRPML1 inh inconclusive, TRPML1 agonist -0.6 and TRHR agonist -0.4.
`Cn1cc(Br)c(C(=O)NNC(=O)c2ccccc2)n1` gave TRHR enhancer 32.5*, TRPML1 inh -0.2, TRPML1 agonist -0.3 and TRHR agonist -0.1.
Screening CC(C)CN(C)c1ccc(/C=C2\C=Cc3ccccc32)cc1 returned TRPML1 agonist -0.7.
`CCN(c1ccccc1)S(=O)(=O)c1cccc(C(=O)NCc2cccnc2)c1` gave TRHR enhancer 9.7, TRPML1 inh 20.9, TRPML1 agonist 1.2 and TRHR agonist -0.6.
`COc1ccc(C2(c3ccc(OC)cc3)NC(=O)N(CC(=O)Nc3ccccc3C)C2=O)cc1` gave TRHR enhancer 35.6*, TRPML1 inh 9.2, TRPML1 agonist 1.7 and TRHR agonist -0.8.
Screening CN1/C(=C\C=O)C(C)(C)c2ccccc21 returned TRHR enhancer -2.2, TRPML1 inh 3.7, TRPML1 agonist 0.6 and TRHR agonist -0.8.
Screening Nc1nc(-c2ccccc2)c(-c2ccccc2)n1N returned TRHR enhancer -1.8 and TRHR agonist 3.7.
COc1cc(C)c(C2NC(=O)c3ccccc3N2)cc1C (stereo not given) was read as TRPML1 inh 7.7 and TRPML1 agonist 1.5.
For O=C(COC(=O)CCC(=O)c1ccccc1)NNC(=O)c1ccc(Cl)cc1 the results were TRHR enhancer -2.9, TRPML1 inh -16.4, TRPML1 agonist 0.9 and TRHR agonist -0.1.
`OC(CN1C=CCc2ccccc21)c1ccc(Cl)cc1Cl` (stereo not given) gave TRPML1 agonist 2.0.
Screening COc1ccccc1CNN returned TRHR enhancer 33.1*, TRPML1 inh 9.2, TRPML1 agonist 0.0 and TRHR agonist 0.0.
`CN(C)c1ccc(/C=C2\C=Cc3ccccc32)cc1N` gave TRPML1 agonist -0.1.
`CC(C)(C)n1ncc2c(=O)n(Cc3cccc(Oc4ccccc4)c3)cnc21` gave TRPML1 inh 2.6 and TRPML1 agonist 1.2.
Screening Cc1ccc(C)c2c1c1ccccc1n2C returned TRHR enhancer 31.3*, TRPML1 inh 31.2, TRPML1 agonist 1.8 and TRHR agonist -0.5.
O=C(O)COc1ccc(/C=N/NC(=O)COc2nsnc2N2CCOCC2)cc1 was read as TRHR enhancer -2.6, TRPML1 inh -12.3, TRPML1 agonist 3.1 and TRHR agonist -2.2.
Screening CC(=O)n1nc(-c2ccccc2)nc1NCc1ccc(N(C)C)cc1 returned TRHR enhancer 38.9*, TRPML1 inh 0.5, TRPML1 agonist 3.6 and TRHR agonist -0.4.
`O=C1CCCN1CCCNc1nc(NCc2cccs2)nc2ccsc12` gave TRPML1 agonist 57.1*.
For Oc1c(C=Nc2cccc3cccnc23)sc2ccccc12 the results were TRHR enhancer 9.5 and TRHR agonist 50.0*.
`Brc1ccc(C2C=Cc3ccccc32)cc1` (stereo not given) gave TRPML1 agonist -0.4.
Screening CSC1=NSC2=NC(=O)/C(=C\c3coc4ccccc4c3=O)C(=N)N12 returned TRHR enhancer 18.5, TRPML1 inh -10.1, TRPML1 agonist 76.0* and TRHR agonist 120.9*.
`NC(=O)c1nn(Cc2ccccc2)c(=O)c2ccccc12` gave TRHR enhancer 1.9, TRPML1 inh -11.0, TRPML1 agonist 0.3 and TRHR agonist -0.4.
Screening O=C(O)Cc1cc(F)c(S(=O)(=O)N2CCN(S(=O)(=O)c3ccc4c(c3)OCCO4)CC2)cc1F returned TRHR enhancer 2.9 and TRHR agonist -2.5.
